Consider 23 compounds from PubChem BioAssay (NCATS).

Where “and” joins values, the source holds several entries; their conditions need not be identical. Equal entries are not always repeated. Results filed as inconclusive are left out. A number with no mark means an inactive call. Calls of active or inactive are those of the source. The call rests on the fitted dose curve; in most records, active means well fitted curve in the direction sought with a large enough effect; inconclusive means small, poorly fitted or top-dose-only effect, or another doubt; inactive means no such curve, though single readings can be large; an effect the other way counts as inactive or inconclusive.

The target in assay [1] is Cellular tumor antigen p53 (Homo sapiens) (UniProt P04637). In words: Primary qHTS for small molecule compounds that upregulate eGFP-tagged delta133p53alpha (in N-terminal) cells. (AID 2060322).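 Further: cells pre-induced with doxycycline then dosed without doxycycline; series mostly up to about 56 µM; 0% = DMSO vehicle and 100% = reference activator; nearly all actives have a fitted effect of over 75% in size.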 To be noted: NCI-H358 eGFP-delta133p53alpha fluorescence, 24 h; activation: hits give high values. In a few lines: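 NCI-H358 cells pre-induced 24 h with 10 ng/ml doxycycline for eGFP-delta133p53alpha, plated dox-free and exposed 24 h at 37C to titrated compounds. Fixed, Hoechst-stained; gated GFP peak intensity by laser scanning cytometry, normalized to DMSO (0%) and 57.5 uM 5-azacytidine (100%).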
In general terms: qHTS replaces the single test concentration by a dilution series.

Assay [2] can be described thus: qHTS for Inhibitors of the Aldehyde Dehydrogenase Family (ALDH1A2, ALDH1A3, ALDH2, ALDH3A1) (AID 2061307). Further: nearly all actives have a fitted effect of over 50% in size. On Potency: test system not described further here; potency means the concentration at half of the fitted maximal effect.
Assay [3] has as its target Retinaldehyde dehydrogenase 3 (Homo sapiens) (UniProt P47895). As to the kind of experiment: qHTS for Inhibitors of the Aldehyde Dehydrogenase Family (ALDH1A3) Confirmatory screens (AID 2061311). Further: potency means the concentration at half of the fitted maximal effect; nearly all actives have a fitted effect of over 60% in size.
Assay [4] concerns the target Retinal dehydrogenase 2 (Homo sapiens) (UniProt O94788). As to the kind of experiment: qHTS for Inhibitors of the Aldehyde Dehydrogenase Family (ALDH1A2) Confirmation screens (AID 2061314). Further: nearly all actives have a fitted effect of over 65% in size. Further: potency means the concentration at half of the fitted maximal effect.
Assay [5] deals with Retinaldehyde dehydrogenase 3 (Homo sapiens) (UniProt P47895). In words: qHTS for Inhibitors of the Aldehyde Dehydrogenase Family (ALDH1A3) Primary screen (AID 2061315). Further: potency means the concentration at half of the fitted maximal effect.
For assay [6], the target named is Aldehyde dehydrogenase, mitochondrial (Homo sapiens) (UniProt P05091). As to the kind of experiment: qHTS for Inhibitors of the Aldehyde Dehydrogenase Family (ALDH2) Primary screen (AID 2061308).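 Further: plate controls were vehicle for no effect and reference inhibitor for full effect; nearly all actives have a fitted effect of over 55% in size.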
Assay [7] concerns the target Aldehyde dehydrogenase 1A1 (Homo sapiens) (UniProt P00352). In words: qHTS for Inhibitors of the Aldehyde Dehydrogenase Family (ALDH1A1) Confirmatory screens (AID 2061316). Further: nearly all actives have a fitted effect of over 65% in size. Further: potency means the concentration at half of the fitted maximal effect.
The target in assay [8] is Retinaldehyde dehydrogenase 3 (Homo sapiens) (UniProt P47895). In words: qHTS for Inhibitors of the Aldehyde Dehydrogenase Family (ALDH1A3) Validation screen (AID 2061312). Further: nearly all actives have a fitted effect of over 45% in size. Further: potency means the concentration at half of the fitted maximal effect.
Assay [9] in a line: BET inhibitor-based combinations targeting novel dependencies in MECOM-rearranged (r) AML: SET-2 cell line (AID 2202231).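 Further: plate controls were DMSO treated cells for no effect and wells without cells for full effect; nearly all actives have a fitted effect of over 35% in size.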 The conditions noted are these: SET-2 AML cells viability, CellTiter-Glo luminescence, 48 h; viability: hits give low values, series mostly up to about 46 µM. In a few lines:
(§1)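 Here, 11-point titrations of each agent were applied to 500 seeded cells and incubated 48 hr; CellTiter-Glo signal, scaled against DMSO and empty wells, was integrated as AUC, then Z-scored within the individual line.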
In general terms: Cellular ATP, detected with luciferase, serves as a proxy for viable cell number.

Assay [10] in a line: BET inhibitor-based combinations targeting novel dependencies in MECOM-rearranged (r) AML: OCI-AML3 cell line (AID 2202232).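 Further: series mostly up to about 46 µM; plate controls were DMSO vehicle wells for no effect and wells without cells for full effect; nearly all actives have a fitted effect of over 35% in size.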 The conditions noted are these: Potency: OCI-AML3 viability. The method in brief: as §1
Assay [11] in a line: BET inhibitor-based combinations targeting novel dependencies in MECOM-rearranged (r) AML: MV-4-11 cell line (AID 2202233).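 Further: plate controls were DMSO for no effect and blank wells for full effect; nearly all actives have a fitted effect of over 45% in size.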 The method in brief: (§2)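 Normalized to DMSO and empty-well controls, the luminescence data from CellTiter-Glo after 48 hr drug exposure were fitted across 11 concentrations. Reported metrics are area under the dose-response curve and its Z-transformed form.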

Assay [12] is described as follows: BET inhibitor-based combinations targeting novel dependencies in MECOM-rearranged (r) AML: HNT-34 cell line (AID 2202234).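 Further: plate controls were vehicle wells for no effect and cell-free wells for full effect; nearly all actives have a fitted effect of over 35% in size.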 In a few lines: as §2
Assay [13] in a line: BET inhibitor-based combinations targeting novel dependencies in MECOM-rearranged (r) AML: UCSD-AML1 cell line (AID 2202235).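 Further: series mostly up to about 46 µM; plate controls were DMSO vehicle wells for no effect and blank wells for full effect; nearly all actives have a fitted effect of over 40% in size.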 In a few lines: as §2
Assay [14] can be described thus: BET inhibitor-based combinations targeting novel dependencies in MECOM-rearranged (r) AML: AML-191 cell line (AID 2202236;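 further: plate controls were vehicle wells for no effect and wells without cells for full effect; nearly all actives have a fitted effect of over 35% in size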). In a few lines:
as §1

Chain of Cellular tumor antigen p53 (Homo sapiens) (P04637 whole entry, looked up): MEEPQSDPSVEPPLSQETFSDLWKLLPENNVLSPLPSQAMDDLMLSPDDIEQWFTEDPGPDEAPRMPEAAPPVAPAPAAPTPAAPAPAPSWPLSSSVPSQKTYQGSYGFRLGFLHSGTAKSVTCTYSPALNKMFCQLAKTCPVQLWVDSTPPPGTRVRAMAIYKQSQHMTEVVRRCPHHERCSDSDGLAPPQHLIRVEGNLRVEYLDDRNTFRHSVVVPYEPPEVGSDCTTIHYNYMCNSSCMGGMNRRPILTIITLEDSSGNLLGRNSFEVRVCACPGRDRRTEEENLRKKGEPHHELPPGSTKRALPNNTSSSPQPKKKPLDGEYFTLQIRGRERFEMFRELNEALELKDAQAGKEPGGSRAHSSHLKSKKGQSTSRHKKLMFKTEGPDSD

On to `OC[C@H]1O[C@@H](Oc2ccc(O)c3cccc(O)c23)[C@H](O)[C@@H](O)[C@@H]1O`, for which the activation in assay [1] was -13%. The Potency in assay [2] is 7.83 µM (active); in assay [3] it was 0.985 µM (active); in [4] it was 2.47 µM (active); in [5], 1.78 µM (active).
On to `CC1(C)CC2C=C(C(=O)O)C3COC(=O)C(O)(CO)C23C1` (stereo not drawn), for which the activation in [1] is -13%. The Potency entry in assay [6] was “inactive”.
Take `CC1(C)C(O)CCC2(C)C1C(O)C=C1COC(=O)C12O` (stereo not drawn): the activation in assay [1] was 3.82%. Besides, in assay [6], the Potency entry is “inactive”.
In the same order, the values of `CC1CC=C2C1CC1(O)C(=O)CC2(C)C1(C)CO` (stereo not drawn) are 3.82% and “inactive”.
Consider `COc1cc(/C=C/C(=O)OC[C@H]2O[C@@H](OC3CC(C)=C(C(=O)O)C(C)(C)C3)[C@H](O)[C@@H](O)[C@@H]2O)cc(OC)c1O` (stereo partly drawn), for which, in [1], the activation was -16.8%. The Potency entry in assay [6] was “inactive”.
For the compound `CC1(C)CC[C@]2(C(=O)O[C@@H]3O[C@H](CO)[C@@H](O)[C@H](O)[C@H]3O)CC[C@]3(C)C(=CCC4[C@@]5(C)C[C@@H](O)[C@H](O)C(C)(C)C5[C@H](O)C[C@]43C)[C@@H]2[C@@H]1O` (stereo partly drawn), the activation in assay [1] is -11.5%. Further, the Potency entry in assay [6] is “inactive”.
In the case of `CC1(C)C=Cc2c(ccc3c2[N+]([O-])=C2C3(O)CC34NC(=O)C5(CCCN5C3=O)CC4C2(C)C)O1` (stereo not drawn), the activation in [1] was 6.25%. The Potency result in assay [6] is “inactive”.
For the compound `COC(CCc1ccc(O)cc1)CC(=O)CCc1ccc(O)cc1` (stereo not drawn), the activation in assay [1] is 7.63%. In addition, the Potency entry in [2], in assay [5] and in assay [7] was “inactive” in each case.
Turning to `CC(C)CC1NC(=O)C2CC3(O)c4ccccc4NC3N2C1=O` (stereo not drawn), the activation in assay [1] was -9.92%. Also, in assay [6], the Potency result is “inactive”.
By viability is commonly meant a per cent measure of how many cells are alive, often set against a control. With `O=S(=O)(O)c1ccc2cc(N=Nc3cc(S(=O)(=O)O)c4cccnc4c3O)ccc2c1`, the activation in [1] was -29.8% and -2.86%. Moreover, the Potency result in assay [2], in assay [8], in assay [4], in assay [5], in assay [10] and in [11] was “inactive” in each case. Also, the Potency entry in assay [12], in assay [13] and in assay [14] was “inactive” in each case. The viability in [9] was 95.4%.
In the case of `Oc1ccc(O)cc1`, in [1], the activation was 17.5% and -0.402%. The Potency is 11.3 µM (active) in assay [2], 4.49 µM (active) in [3], 0.794 µM (active) in [8] and 11.3 µM (active) in assay [7].
With `COc1cc(CC(COC2OC(CO)C(O)C(O)C2O)c2cc(/C=C/CO)cc(OC)c2O)ccc1O` (stereo not drawn), the activation in assay [1] was -6.25%. Also, in assay [6], the Potency entry was “inactive”.
As to `CCOC(=O)N1CCC(CN(Cc2ccc(Cl)cc2)Cc2ccc([N+](=O)[O-])s2)C1` (stereo not drawn), the activation in assay [1] is 6.21%. For the same compound, the Potency result in [2], in assay [4] and in [5] was “inactive” throughout. Besides, the Potency in assay [8] was 10 µM (active).
Regarding `Cn1c(N2CCCCS2(=O)=O)nc(C(=O)NCc2ccc(F)cc2)c(O)c1=O`, the activation in assay [1] is 0.955%. Also, the Potency in assay [2] was 12.7 µM (active). Besides, the Potency entry in [5] and in [7] was “inactive” throughout.
As to `C[C@@H]1O[C@@H](O[C@H]2[C@H](O)[C@@H](O)[C@H](OC(=O)[C@]34CCC(C)(C)C[C@H]3C3=CCC5[C@@]6(C)CC[C@H](O[C@@H]7O[C@H](C(=O)O)[C@@H](O)[C@H](O)[C@H]7O)C(C)(C)C6CC[C@@]5(C)[C@]3(C)CC4)O[C@@H]2CO)[C@H](O)[C@H](O)[C@H]1O` (stereo partly drawn), the activation in assay [1] is -9.16%. For the same compound, the Potency result in assay [6] was “inactive”.
The corresponding values for `CC(C)n1nc(C#Cc2ccccc2)c2c(N)ncnc21` are 25% and “inactive”.
The corresponding values for `C#CCCCn1cc(-c2cccc3c2N[C@@H](C)CC(=O)N3)cn1` are -18.8% and “inactive”.
For `COc1ccc(-c2ccc3c(N4CCOCC4C)nc(N4CCOCC4C)nc3n2)cc1CO` (stereo not drawn), the activation in assay [1] was 7.14%. For the same compound, the Potency entry in assay [6] is “inactive”.
Regarding `CC(NC(=O)CC(=O)O)c1nc2ccccc2c(=O)[nH]1` (stereo not drawn), the activation in assay [1] was -5.36%. For the same compound, the Potency result in [2] and in [6] was “inactive” each time. Moreover, the Potency in [7] is 1.27 µM (active).
Take `C[C@@H]1O[C@@H](O[C@H]2[C@H](OC(=O)C34CCC(C)(C)CC3C3=CCC5C6(C)CC(O)C(O[C@@H]7O[C@H](CO)[C@@H](O)[C@H](O)[C@H]7O)C(C)(C(=O)O)C6CCC5(C)C3(CO)CC4)O[C@H](C)[C@H](O)[C@@H]2O)[C@H](O)[C@H](O)[C@H]1O[C@@H]1OC[C@@H](O)[C@H](O)[C@H]1O` (stereo partly drawn): the activation in assay [1] was -12.5%. Moreover, the Potency entry in assay [6] was “inactive”.
As for `C=C1CCC2(C(=O)OC3OC(CO)C(O)C(O)C3O)CCC3(C)C(=CCC4C5(C)CCC(OC6OC(CO)C(OC7OC(C)C(O)C(O)C7O)C(OC7OCC(O)C(O)C7O)C6O)C(C)(C)C5CCC43C)C2C1` (stereo not drawn), in [1], the activation is 14.3%. For the same compound, in [6], the Potency entry is “inactive”.
Consider `COc1cc2c(cc1NS(=O)(=O)c1ccc(Br)cc1C)n(C)c(=O)n2C`, for which the activation in assay [1] is -22.3%. For the same compound, the Potency entry in [2] and in assay [7] was “inactive” in each case. The Potency in assay [8] is 31.6 µM (active); in assay [4] it was 20.1 µM (active).
For `Nc1nc2c(cnn2CCCc2ccc(O)cc2)c2nc(-c3ccco3)nn12`, in assay [1], the activation was -11%. For the same compound, in assay [6], the Potency result is “inactive”.
